For 14 compounds, growth inhibition results are on record in PubChem BioAssay (NCI).

Compounds without any hit were thinned out: in the full panel of roughly 79,000, 15% have a hit. Unmarked numbers belong to inactive results. Calls of active or inactive are those of the source. Rule as the data show it: active = growth inhibition above about 70%; inactive = the rest.

This experiment in a line: NCI Yeast Anticancer Drug Screen. Data for the cln2 rad14 strain (AID 165).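 Also: 0% = growth equal to vehicle treated cultures.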 The settings on record: S. cerevisiae cln2 rad14 strain, hits give high values. Here is the method:
Growth inhibition of yeast strains with defined genetic alterations is measured as a screen for potential anti-cancer activity. Selected strains with alterations in DNA damage repair or cell cycle control were exposed to compounds and growth inhibition was measured relative to vehicle treated controls. The strain used in this assay is cln2 rad14

Where [1] appears, read: at 5.0 µM (retest, dose inferred, filed as 0.5).
Where [2] appears, read: at 50.0 µM (retest, dose inferred, filed as 5.0).

Turning to `Cn1ncc2cc3c(Nc4ccc(Cl)cc4)cccc3nc21`, the growth inhibition under setting [1] is -11%, the growth inhibition under setting [2] is 1% and the growth inhibition (at 50.0 µM) was -6%.

As for `Cc1ccc(S(=O)(=O)N/N=C/C2(c3ccccc3)c3ccccc3-c3ccccc32)cc1`, the growth inhibition by setting is: under setting [1], 45%; under setting [2], 90% (active); (at 50.0 µM) 16.1%.

On to `CC(=O)[C@]1(O)Cc2c(O)c3c(c(O)c2[C@@H](OC2CC(N)C(O)C(C)O2)C1)C(=O)c1c(OCc2ccccc2)cccc1C3=O` (some centres not stated), for which the growth inhibition is 4% under setting [1], 35% under setting [2] and -1.65% (at 50.0 µM).

As to `N#CC(=C1C=CC(=NO)C=C1)c1ccccc1`, the growth inhibition under setting [1] is -1%, the growth inhibition under setting [2] was 99% (active) and the growth inhibition (at 50.0 µM) is 99.2% (active).

Regarding `CC(C)(C)[OH+][O-].[O-]c1ccc(Cl)cc1C=Nc1ccc(Cl)cc1[O-].[O]=[V]`, the growth inhibition under setting [1] was 6%, the growth inhibition under setting [2] is 3% and the growth inhibition (at 50.0 µM) is 90.5% (active).

In the case of `CCCCCCCCCCCCCC(=O)OC(C)CCC1CCCO1` (configuration not stated), the growth inhibition under setting [1] is 81% (active), the growth inhibition under setting [2] was 39% and the growth inhibition (at 50.0 µM) was 37.1%.

For `CCCCCC#CCOC(=O)C(=[N+]=[N-])P(=O)(c1ccccc1)c1ccccc1`, the growth inhibition runs as follows: under setting [1], 37%; under setting [2], 96% (active); (at 50.0 µM) 86.7% (active).

Turning to `C=C(CCCO)[C@@H]1CC[C@@](C)(O)[C@H]1C`, the growth inhibition reads like this: under setting [1], 46%; under setting [2], 28%; (at 50.0 µM) 9.15%.

As to `BrCc1ccccc1C(c1ccccc1)c1ccccc1`, the growth inhibition reads like this: under setting [1], 49%; under setting [2], 93% (active); (at 50.0 µM) 95.8% (active).

For `CCN(CC)N=Nc1c(C(N)=O)n[nH]c1C`, the growth inhibition was -55% under setting [1], -63% under setting [2] and -29.2% (at 50.0 µM).

For the compound `CN[C@@H]1C[C@H]2O[C@@](C)([C@@H]1OC)n1c3ccccc3c3c4c(c5c6ccccc6n2c5c31)C(=O)N[C@@H]4O`, the growth inhibition by setting is: under setting [1], 13%; under setting [2], 38%; (at 50.0 µM) 22.4%.

In the case of `CCCCCCCCCCCCCCCCCCNC(=S)/N=C\C1=C(O)c2ccccc2C1=O`, the growth inhibition under setting [1] was 33%, the growth inhibition under setting [2] was -10% and the growth inhibition (at 50.0 µM) is 25.7%.

Consider `O=S(=O)(N/N=C/c1cccc(Cl)c1)c1ccccc1`, for which the growth inhibition runs as follows: under setting [1], 20%; under setting [2], 89% (active); (at 50.0 µM) 67.4%.

For `CCCCC1=NNC(=O)C1`, the growth inhibition reads like this: under setting [1], 28%; under setting [2], -56%; (at 50.0 µM) 52%.
